# Source: PubChem BioAssay
# Pf growth 48h: inhibits P. falciparum growth in the first generation, 48 h | P. falciparum luciferase growth in erythrocytes, 48 h | Potency, µM (doses to about 28.7 µM), inactives show top-dose activity change, negative = inhibition, most hits filed as inhibitors | AID 504832 | 310,000 tested, 5.9% active; further: on the % scale 0 is the no-effect control and ±100 the full control effect
#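 In quantitative HTS format, infected erythrocytes bearing luciferase-reporter parasites were treated for a single generation at 37 C. Luminescence after adding detection reagent served as the growth measure.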
# NS1 function inh: blocks influenza NS1 protein function; Potency, µM (top dose mostly 46.1 µM), inactives show top-dose activity, positive = more growth; 270,000 tested, 0.4% active; calls by dose curve; further: actives are rising curves; nearly all actives have a fitted effect of over 50% in size
#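 A cell-based growth assay was used: compounds that relieve NS1-induced slow growth of budding yeast raise OD600. Assay medium was yeast nitrogen base with ammonium sulphate and -URA supplement, pH 6.0, with 2% galactose.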
# Pf growth 96h: P. falciparum growth inhibition at 96 hours | AID 504834 | Potency, µM (titrated, usually from 28.7 µM), without a hit: at the top dose activity change, negative = inhibition, hits mostly inhibitors | P. falciparum luciferase reporter growth, 96 h | 320,000 tested, 6.9% active; further: on the % scale 0 is the no-effect control and ±100 the full control effect
#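 Compounds incubated with erythrocytes infected by luciferase-expressing P. falciparum (2% hematocrit, 0.05% parasitemia final) for 96 hours, 37 C in 5% CO2. Growth inhibition scored as decreased luciferase luminescence.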
# Sm TGR block: S. mansoni TGR enzyme inhibition; AID 485364; purified TGR, DTNB reduction, TNB absorbance 405 nm; 360,000 tested, 3% active; Q962Y6; Potency, µM (top dose mostly 114 µM), for the others: at the top dose activity change, negative = inhibition, hits mostly inhibitors; further: on the % scale 0 is the no-effect control and ±100 the full control effect; nearly all actives have a fitted effect of over 60% in size
#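 First, TGR (20 nM dispensed) and NADPH were mixed with compound. Second, a 15 min room-temperature incubation followed. Third, further NADPH and then DTNB were added to start the reaction. Finally, TNB absorbance was monitored kinetically.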
# AMA1-RON2 inh: disrupts binding of P. falciparum AMA1 to RON2 | 360,000 tested, 0.2% active | AID 720542 | AlphaScreen AMA1-biotinylated RON2 peptide binding | Potency, µM (highest dose often 58.2 µM), inactives show at the top dose activity change, negative = inhibition, usual class: inhibitors;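 further: 0% = vehicle wells and -100% = peptide control; nearly all actives have a fitted effect of over 45% in size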
#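 AMA1 (3D7) with his tag at 25 nM final met compounds first, then biotinylated RON2 peptide at 25 nM; detection used donor plus acceptor beads, 10 µg/mL apiece, read by AlphaScreen after 30 min at room temperature.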
# * hit, by the source's call; u = inconclusive; x = no result given. In the library only some 11% were active in any assay of this set; here they are far more common. Unless noted, the call rests on the fitted dose curve; in most records, active means well fitted curve in the direction sought with a large enough effect; inconclusive means small, poorly fitted or top-dose-only effect, or another doubt; inactive means no such curve, though single readings can be large; an effect the other way counts as inactive or inconclusive. Potency means the concentration at half of the fitted maximal effect.
SMILES,Pf growth 48h,NS1 function inh,Pf growth 96h,Sm TGR block,AMA1-RON2 inh
Cc1ccccc1N/C(SCc1ccc(Cl)cc1)=C(/C#N)C(=O)NCc1ccco1,u,7%,u,8%,4%
N#CC(C#N)=C(N)CSc1cccc[n+]1[O-],5.2µM*,x,12µM*,-3%,-2%
CC(=O)N1C=CN(C(C)=O)C(c2cn(C)c3ccccc23)C1c1cn(C)c2ccccc12 (stereo unspecified),3.3µM*,u,80%,1%,-16%
CC(C)c1ccc(S(=O)(=O)N2CCN(C(=O)c3ccncc3)CC2)cc1,u,x,u,-9%,-6%
O=C(Nc1ccc(F)c(Cl)c1)C1Cc2ccccc2CN1S(=O)(=O)c1ccc(F)cc1 (stereo unspecified),x,x,x,1%,x
COCCn1c(C)cc(O)c(C(c2cccc(F)c2)N2CCN(c3ccccc3)CC2)c1=O (stereo unspecified),x,x,x,7.9µM*,x
O=C(NCc1ccco1)C12CC3CC(CC(C3)C1)C2,u,4%,33%,-8%,3%
Cc1cccc(NC(=O)C2CCCN(S(=O)(=O)c3cccc4nonc34)C2)c1C (stereo unspecified),x,x,x,-7%,x
Cc1ccc(S(=O)(=O)N2CCCN(S(=O)(=O)c3ccc4ccccc4c3)CC2)cc1,u,10%,10µM*,-6%,-7%
CCCCn1c(=O)c2oc3ccccc3c2n(Cc2ccc(OC)cc2)c1=O,x,x,x,6%,x
O=C(CSc1nnc(-c2ccccn2)n1Cc1ccco1)c1ccccc1,-1%,-20%,-20%,u,12%
COc1cc(CNc2ncnc3c2ncn3[C@H]2CN(Cc3cccc(C(F)(F)F)c3)C[C@@H](CO)O2)cc(OC)c1OC,x,x,x,x,6%
COC(=O)C(Cc1ccccc1)NC(=O)CNC(=O)c1ccc(Br)cc1 (stereo unspecified),5%,-3%,18%,-6%,-15%
Cc1ccc2oc(C(=O)N(C)Cc3ccon3)c(C)c2c1,87%,-25%,-17%,2%,4%
CCOc1cc(OCC)c(C(=O)CCC(=O)O)cc1OCC,u,x,2.4µM*,x,x
COc1ccc(NC(=O)C[C@H]2C(=O)N(CCc3ccccc3)C[C@@H]2c2ccc(OC)cc2)cc1,x,x,x,x,-3%
O=C(Nc1cc(S(=O)(=O)N2CCCC2)ccc1OCC(F)(F)F)c1ccncc1,x,x,x,x,11%
CCOC(=O)C1(C)CCCCCN1C(=O)c1ccc(Cl)nc1 (stereo unspecified),x,x,x,x,4%
Cc1ccc2[nH]c(CN3CCC(CO)(CC4CCCCO4)CC3)c(C)c2c1 (stereo unspecified),9.3µM*,-3%,u,-14%,u
O=C(NNC(=S)NCCc1ccccc1)c1ccc(Br)s1,4%,2%,9.3µM*,-1%,94%
COc1ccc(CCn2c(C)ccc2C)cc1OC,5.2µM*,10%,8.3µM*,u,x
CN(C(=O)COC(=O)Cc1c(F)cccc1Cl)c1c(N)n(Cc2ccccc2)c(=O)[nH]c1=O,u,x,12%,-1%,12%
CCCCn1nc(C(=O)Nc2ccc3c(c2)OCCO3)c2ccccc2c1=O,u,x,6.6µM*,8%,-3%
CN(C)CCCN(C(=O)c1ccc2c(c1)OCCO2)c1nc2ccccc2s1,x,x,x,0%,x
O=C(CNc1cc(S(=O)(=O)N2CCCC2)ccc1OCC(F)(F)F)Nc1cccc(C(F)(F)F)c1,u,u,13µM*,-10%,-12%
O=C1CN(C(=O)Cn2ncc(Cl)c(Cl)c2=O)c2ccccc2N1,-5%,x,u,25µM*,-3%
CC1=C(C(=O)Nc2ccc(F)cc2)C(c2ccc(N(C)C)cc2)NC(=O)N1 (stereo unspecified),x,x,x,1%,x
Cc1cccc(-c2nc(CS(=O)CC(=O)NCC3CCCO3)c(C)o2)c1 (stereo unspecified),7%,u,u,28µM*,-3%
